Inconclusive results are not listed. Entries that show only a call come without a potency. Unmarked numbers belong to inactive results. Active and inactive are the calls of the source. Calls follow the shape of the dose curve; as a rule, active = well fitted inhibition curve with a large enough effect; inconclusive = small, poorly fitted or top-dose-only effect; inactive = flat fitted curve, though single readings scatter.
Biological target: Aldehyde dehydrogenase, mitochondrial (Homo sapiens) (UniProt P05091)
Experiment: qHTS for Inhibitors of the Aldehyde Dehydrogenase Family (ALDH2) Primary screen (AID 2061308); also: nearly all actives have a fitted effect of over 55% in size
Conditions: ALDH2 enzyme inhibition qHTS, 1536-well; series mostly up to 56 µM

SMILES | Potency | activity change, negative = inhibition
COc1ccc(N(C(=O)Nc2c(C)cccc2C)c2cc(Nc3ccc(N4CCN(C)CC4)cc3)ncn2)c(OC)c1 | inactive | 
CC1CCN(C(c2ccc(F)cc2)c2ccc(C(C)C(=O)O)cc2-c2ccc(C(F)(F)F)cc2)CC1 (centres undefined) | inactive | 
C#CCNCc1cc2cc(OCc3ccccc3)ccc2[nH]1 | inactive | 
O=C(NC1CCN(CCCCC2(C(=O)NCC(F)(F)F)c3ccccc3-c3ccccc32)CC1)c1ccccc1-c1ccc(C(F)(F)F)cc1 | inactive | 
CNC(=O)c1ccccc1Nc1nc(Nc2ccc3c(c2OC)CCCC(N2CCN(CCO)CC2)C3)ncc1Cl (centres undefined) | inactive | 
COc1ccc(C2=NC(c3ccc(Cl)cc3)C(c3ccc(Cl)cc3)N2C(=O)N2CCNC(=O)C2)c(OC(C)C)c1 (centres undefined) | inactive | 
CC(=O)N1c2ccc(-c3ccc(C(=O)O)cc3)cc2C(Nc2ccc(Cl)cc2)CC1C (centres undefined) | inactive | 
Fc1ccc(-n2cc(CCCCN3CCC4(CC3)OCc3ccccc34)c3ccccc32)cc1 | inactive | 
COc1ccc2cc1Oc1ccc(cc1)C[C@H]1c3c(cc4c(c3Oc3cc5c(cc3OC)CCN(C)[C@@H]5C2)OCO4)CCN1C | inactive | 
Fc1ccc(C2CCNC[C@H]2COc2ccc3c(c2)OCO3)cc1 (some centres undefined) | inactive | 
CC(Oc1cc(-n2cnc3ccc(CN4CCN(C)CC4)cc32)sc1C(N)=O)c1ccccc1C(F)(F)F (centres undefined) | inactive | 
CC(=O)Nc1cccc2c1c(Sc1ccc(Cl)cc1)c(C)n2CC(=O)O | inactive | 
CN(c1nccc(=O)[nH]1)C1CCN(c2nc3ccccc3n2Cc2ccc(F)cc2)CC1 | inactive | 
Cc1nc2ccc(CN(C)c3ccc(C(=O)NC(CCC(=O)O)C(=O)O)s3)cc2c(=O)[nH]1 (centres undefined) | inactive | 
NC(=O)N1CCC(CC(=O)N2CCC(C3c4ncc(Br)cc4CCc4cc(Cl)cc(Br)c43)CC2)CC1 (centres undefined) | inactive | 
CCC[C@H]1C[C@H](C(=O)N[C@@H]([C@@H]2O[C@@H](SC)[C@@H](O)[C@@H](O)[C@@H]2O)[C@H](C)Cl)N(C)C1 | inactive | 
CN(C)C(=O)COC(=O)c1cc(-c2ccc(C3CCNCC3)cc2)c2ccc(-c3ccc(C(F)(F)F)cc3)cc2c1 | inactive | 

SMILES | Potency | activity change, negative = inhibition
COc1ccc(NS(=O)(=O)c2sc3ccc(Cl)cc3c2C)cc1N1CCNCC1 | inactive | 
Cc1ccc(O)cc1Nc1ccnc(Nc2cccc(C(N)=O)c2)n1 | inactive | 
O=C(NC1Cc2ccccc2N(C[C@@H](O)CO)C1=O)c1cc2cc(Cl)sc2[nH]1 (some centres undefined) | inactive | 
CCS(=O)c1nc(-c2cccc(OCc3ccccc3)c2)cc(C(F)(F)F)n1 (centres undefined) | inactive | 
CCN(CC)CCN(Cc1ccc(-c2ccc(C(F)(F)F)cc2)cc1)C(=O)Cn1c(SCc2ccc(F)cc2)nc(=O)c2c1CCC2 | inactive | 
CN(c1ccccc1CNc1nc(Nc2ccc3c(c2)CC(=O)N3)ncc1C(F)(F)F)S(C)(=O)=O | inactive | 
CC(C)c1nc(CN(C)C(=O)N[C@H](C(=O)N[C@@H](Cc2ccccc2)C[C@H](O)[C@H](Cc2ccccc2)NC(=O)OCc2cncs2)C(C)C)cs1 | inactive | 
CC(=O)N1CCN([C@H]2CCN(C(=O)N(C)[C@H](C)c3cc(C(F)(F)F)cc(C(F)(F)F)c3)[C@@H](c3ccc(F)cc3C)C2)CC1 | inactive | 
CC[C@H](/C=C/[C@@H](C)[C@H]1CC[C@H]2[C@@H]3CC=C4C[C@@H](O)CC[C@]4(C)[C@H]3CC[C@]12C)C(C)C |  | -2.53% [at 5.59 µM]
CC(C)(C(=O)NCC(F)(F)C(F)(F)F)C(=O)NC1C(=O)Nc2ccccc2-c2ccccc21 (centres undefined) | inactive | 
C=CS(=O)(=O)NC1CCN(C(=O)CNc2cc(I)c(Cl)cc2OC)CC1 | inactive | 
O=C(c1ccc(Cl)c([N+](=O)[O-])c1)N1CCN(c2ccccc2F)CC1 | inactive | 
CCN(Cc1ccccc1)C(=O)Cn1c(=O)n(C)c2cnc(-c3ccccc3)nc21 | inactive | 
COc1cc2ncnc(N3CCC(Oc4cnc5ccccc5n4)C3)c2cc1OC (centres undefined) | inactive | 
CN(C)Cc1ccc(-c2cnn3c(-c4cccc(NC(=O)c5cccc(C(F)(F)F)c5)c4)ccnc23)cc1 | inactive | 
O=C(NCc1nc2ccccc2c(=O)n1-c1ccc(F)cc1)Nc1ccc(Cl)c(C(F)(F)F)c1 | inactive | 
CC[C@H]1OC(=O)[C@H](C)[C@@H](O[C@H]2C[C@@](C)(OC)[C@@H](O)[C@H](C)O2)[C@H](C)[C@@H](O[C@@H]2O[C@H](C)C[C@H](N(C)C)[C@H]2O)[C@](C)(O)C[C@@H](C)C(=O)[C@H](C)[C@H]2OC(=O)O[C@@]21C | inactive | 
